Compound activity deposited in PubChem BioAssay by The Scripps Research Institute Molecular Screening Center.
Hits are enriched below; roughly 2.4% of the tested compounds scored in any of these assays.
UHRF1 MBD2 ctr: UHRF1 methyl-DNA binding inhibition; Q96T88; UHRF1 binding to methylated oligo, TR-FRET; inhibition, % at 4.4 µM; 0.75% of 370,000 active; AID 687016; in the data active means inhibition above about 21%;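 further: UHRF1 SRA domain binding a hemimethylated CpG hairpin DNA probe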
MBD2 DNA inh: MBD2-methylated oligo binding inhibition; Q9UBB5; TR-FRET, MBD2 binding to methylated oligonucleotide; inhibition, % at 4.4 µM; 0.31% of 370,000 active; in the data active means inhibition above about 13%
Target sequence (Q9UBB5 whole entry, looked up): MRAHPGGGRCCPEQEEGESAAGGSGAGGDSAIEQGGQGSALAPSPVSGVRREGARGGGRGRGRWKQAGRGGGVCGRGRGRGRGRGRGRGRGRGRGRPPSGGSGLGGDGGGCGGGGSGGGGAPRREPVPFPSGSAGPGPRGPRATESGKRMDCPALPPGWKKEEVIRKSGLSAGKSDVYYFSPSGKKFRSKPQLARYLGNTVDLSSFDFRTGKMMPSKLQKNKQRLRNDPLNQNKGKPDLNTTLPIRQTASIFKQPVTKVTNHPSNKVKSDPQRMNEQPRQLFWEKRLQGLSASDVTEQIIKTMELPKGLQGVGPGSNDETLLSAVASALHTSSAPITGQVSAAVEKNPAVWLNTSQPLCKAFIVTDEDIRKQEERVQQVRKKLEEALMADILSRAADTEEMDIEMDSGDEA
PLCg1 inh: blocks human PLC-gamma1 enzyme activity; P19174; purified PLC-gamma1, fluorogenic substrate, fluorescence; inhibition, % at 12.2 µM; 0.84% of 370,000 active; AID 720700; in the data active means inhibition above about 9.5%
LEDGF integ inh: blocks HIV-1 LEDGF/p75-dependent DNA integration. 0.64% of 370,000 active. TR-FRET IN-LEDGF/p75 DNA integration, Eu/Cy5. inhibition, % at 3.7 µM;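 active means inhibition above the screen-wide mean plus 3 SD, cut at about 13% in these data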;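 further: signal is the Cy5 over europium emission ratio at 671 and 618 nm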
PLC-beta3 inh: PLC-beta3 (human) inhibition, primary screen; Purified PLC-beta3, fluorogenic substrate, fluorescence; inhibition, % at 12.2 µM; 0.18% of 370,000 active
PLCg1 ctr: counter-screen for PLC-beta3 inhibitors: inhibitors of human PLC-gamma1. shares compounds with PLCg1 inh. purified PLC-gamma1, fluorogenic substrate, fluorescence. inhibition, % at 12.3 µM. 3.1% of 3,300 active. AID 743258; in the data active means inhibition above about 9.5%
PLCb3 confirm: human PLC-beta3 inhibition, confirmation; purified PLC-beta3, fluorogenic substrate fluorescence; shares compounds with PLCg1 inh; 1% of 3,300 active; inhibition, % at 12.3 µM
Of the large screens only hits and unclear results are named; the others gave an inactive call (follow-up assays come after a bar, where shown). Unless noted, no stated cut-off is given here; in the data, active means inhibition above about 11%; inactive means the rest.

CC(C)C(NC(=O)c1ccccc1)C(=O)OCC(=O)N1CCN(c2ccccc2)CC1 (stereo not drawn)	PLCg1 inh 11 | PLCg1 ctr inactive | PLCb3 confirm inactive
CC(O)(c1cccc(F)c1)c1nc(-c2cccc(F)c2)cs1 (stereo not drawn)	PLCg1 inh 11 | PLCg1 ctr inactive | PLCb3 confirm inactive
O=C(CSc1nnc(Cc2ccccc2)n1-c1cccc(Cl)c1)NNC(=O)Cc1ccccc1	PLCg1 inh 10 | PLCg1 ctr inactive | PLCb3 confirm inactive
O=C1[C@H](Oc2ccccc2)[C@@H](c2ccccc2)N1c1ccncc1	none
O=C(O)c1cccc(-c2ccc(/C=N/NC(=O)c3cccnc3)o2)c1	none
Cc1ccc(/C=C/C(=O)O)cc1S(=O)(=O)Nc1ccccc1C(=O)O	PLCg1 inh 11 | PLCg1 ctr inactive | PLCb3 confirm inactive
CC(C)(C)OC(=O)NCc1cc(F)ccc1/C=C/S(=O)(=O)NCc1ccccc1	none
CC(C)(C)CCN1CCC[C@H](NC(=O)COc2ccc(F)c(Cl)c2)C1	none
CCn1c(SCC(=O)Nc2ccccc2-c2ccccc2)nnc1-c1ccc(Cl)cc1	none
CC(=O)Oc1ccc(C(=O)Nc2cccc(C(=O)c3ccc(C)c(C)c3)c2)cc1	PLCg1 inh 15 | PLCg1 ctr inactive | PLCb3 confirm inactive
Cn1c(=O)n(Cc2ccc(Cl)cc2)c(=O)c2c1nc1n2CCN1Cc1ccco1	PLCg1 inh 11 | PLCg1 ctr inactive | PLCb3 confirm inactive
O=[N+]([O-])c1ccc(N2CCCC2)cc1N1CCCC1	PLCg1 inh 9.6 | PLCg1 ctr inactive | PLCb3 confirm inactive
O=C(CC1SC(=Nc2ccccc2)N(CCc2ccccn2)C1=O)Nc1ccc(F)cc1 (stereo not drawn)	PLCg1 inh 9.8 | PLCg1 ctr inactive | PLCb3 confirm inactive
COC(=O)CCCC(=O)N1CCC(CCC(=O)NCc2ccc(F)cc2)CC1	none
CCC(C)NC(=O)CNC(=S)N(Cc1ccccc1)Cc1cccnc1 (stereo not drawn)	PLCg1 inh 9.7 | PLCg1 ctr inactive | PLCb3 confirm inactive
COC(=O)[C@]12C[C@H](CC(=O)N3CCCCC3)C(=O)N(CCC3=CCCCC3)C1=C[C@H](C(C)C)O[C@@H]2C1CC1	none
CCOC(=O)c1cccc(-c2cc(C(C)=O)c3n(c2=O)CCC3)c1	none
CC1(C(=O)NC2CCCCCCC2)CCC(=O)N1Cc1ccco1 (stereo not drawn)	PLCg1 inh 9.8 | PLCg1 ctr inactive | PLCb3 confirm inactive
CCCn1c(N2CCC(Cc3ccccc3)CC2)nc2c1c(=O)[nH]c(=O)n2C	PLCg1 inh 12 | PLCg1 ctr inactive | PLCb3 confirm inactive
CCC(=O)Nc1c2c(nn1-c1ccc(OC)cc1)CS(=O)C2 (stereo not drawn)	none
Cc1ccc(SCC(=O)NCC2CCCO2)cc1 (stereo not drawn)	PLCg1 inh 11 | PLCg1 ctr inactive | PLCb3 confirm inactive
N/C(Cc1ccc(Cl)c(Cl)c1)=N\OC(=O)c1cccs1	PLC-beta3 inh 12 | PLCg1 ctr inactive | PLCb3 confirm inactive
COc1ccc(NC(=O)CSc2nnc(-c3cnccn3)n2C)cc1OC	none
COc1ccc(S(=O)(=O)N2CCCCCC2)cc1C(=O)N(C)CC(=O)Nc1c(Cl)cccc1Cl	PLCg1 inh 9.7 | PLCg1 ctr inactive | PLCb3 confirm inactive
COc1ccc(S(=O)(=O)Nc2ccccc2)cc1	none
CCn1c(SCC(=O)Nc2ccc(OC)c(OC)c2)nnc1-c1cccs1	PLCg1 inh 12 | PLCg1 ctr inactive | PLCb3 confirm inactive
Cn1c(CSCc2ccccc2Cl)nnc1SCC(=O)Nc1nccs1	PLCg1 inh 15 | PLCg1 ctr inactive | PLCb3 confirm inactive
O=C(CCc1ccccc1)N[C@H]1[C@H](OC(=O)c2ccco2)CCC[C@]12C(=O)N(Cc1ccccc1)c1ccccc12	none
CCc1ccc(NC(=O)C2=CC(c3cccs3)=NS(=O)(=O)N2C)cc1	PLCg1 inh 16 | PLCg1 ctr inactive | PLCb3 confirm inactive
COc1cccc(/C=C2\CC3(OC(=O)c4cccc(F)c4)CCCN2C3)c1 (stereo not drawn)	none
Cc1onc(-c2ccccc2Cl)c1C(=O)OCn1nnc2ccccc2c1=O	PLCg1 inh 11 | PLCg1 ctr inactive | PLCb3 confirm inactive
CCCCCN1CCCCC(NC(=O)c2ccc3ccccc3c2)C1=O (stereo not drawn)	none
CCOc1ccc(S(=O)(=O)Nc2cc(Cl)ccc2O)cc1	PLCg1 inh 13.2 | PLCg1 ctr inactive | PLCb3 confirm inactive
O=C(CSc1ccc(Cl)cc1Cl)N1CCC(c2nc3ccccc3s2)CC1	PLCg1 inh 11 | PLCg1 ctr inactive | PLCb3 confirm inactive
CC(C)(C)NCc1cc(Br)ccc1OCc1cccs1	none
COc1ccc(C(=O)CSc2nnc(-c3n[nH]c4c3CCC4)n2N)cc1OC	none
COc1ccc(NC(=O)CSc2nnc(-c3ccccc3)n2Cc2ccco2)c(OC)c1	PLC-beta3 inh 11 | PLCg1 ctr inactive | PLCb3 confirm inactive
O=C(Cn1nc(C(F)(F)F)c2c1CCCC2)N1CCOCC1	PLCg1 inh 9.6 | PLCg1 ctr inactive | PLCb3 confirm inactive
C#CCNC(=O)C[C@H]1C(=O)N(Cc2ccc(OC)cc2)C2=CCCC[C@@]21C(=O)OCC	none
Cc1cc(C)n(-c2ccc([N+](=O)[O-])cc2)n1	none
CCCCCCCCN1C(=O)[C@@H](CC(=O)NCc2cccs2)C[C@@]2(C(=O)OC)C1=C[C@H](COCc1ccccc1)O[C@@H]2C	none
CCCC[C@H]1C2CC(OC(=O)Nc3cc(C)cc(C)c3)C(C2)[C@H]2CCCCN21 (stereo partly drawn)	none
CCOC(=O)c1c(C)[nH]c(C(=O)CN2C(=O)NC3(CCCC3)C2=O)c1C	PLCg1 inh 13 | PLCg1 ctr inactive | PLCb3 confirm inactive
Cc1cc(NC(=O)C2CC(c3ccc(Cl)cc3)=NO2)no1 (stereo not drawn)	PLC-beta3 inh 12 | PLCg1 ctr inactive | PLCb3 confirm inactive
Cc1ccc(O)c(-c2cc(C(=O)Nc3cccnc3)[nH]n2)c1	PLCg1 inh 11 | PLCg1 ctr inactive | PLCb3 confirm inactive
O=C(Cc1ccc(S(=O)(=O)N2CCOCC2)s1)Nc1cc(C(F)(F)F)cc(C(F)(F)F)c1	none
O=C(O)CCc1nc(-c2ccccc2)no1	none
FC(F)(F)c1ccccc1/C=N/Nc1ccccn1	none
O=C(CSc1nnc(-c2ccccc2Br)o1)Nc1nncs1	PLC-beta3 inh 10.9 | PLCg1 ctr inactive | PLCb3 confirm inactive
C#CCNC(=O)CSCc1nc(-c2ccc(OCC)cc2)oc1C	none
O=C(Nc1ccc(Cl)c(C(F)(F)F)c1)C1Cc2c(-c3ccccc3)ccnc2O1 (stereo not drawn)	none
O=C(Cc1c(F)cccc1Cl)NCc1cccnc1	none
